# Test results from the supplement of paper PMC3334620.
# The full ranking holds about 33,000 sequences; the median of “E-score (-0.5 to 0.5)” is about -0.032, and the highest 2% start at about 0.36. The list comes from a sample in which the highest values are over-represented; it also holds similar and randomly drawn sequences.
# Molecular target: T1, Sko1 (UniProt Q02100)
# T1 sequence: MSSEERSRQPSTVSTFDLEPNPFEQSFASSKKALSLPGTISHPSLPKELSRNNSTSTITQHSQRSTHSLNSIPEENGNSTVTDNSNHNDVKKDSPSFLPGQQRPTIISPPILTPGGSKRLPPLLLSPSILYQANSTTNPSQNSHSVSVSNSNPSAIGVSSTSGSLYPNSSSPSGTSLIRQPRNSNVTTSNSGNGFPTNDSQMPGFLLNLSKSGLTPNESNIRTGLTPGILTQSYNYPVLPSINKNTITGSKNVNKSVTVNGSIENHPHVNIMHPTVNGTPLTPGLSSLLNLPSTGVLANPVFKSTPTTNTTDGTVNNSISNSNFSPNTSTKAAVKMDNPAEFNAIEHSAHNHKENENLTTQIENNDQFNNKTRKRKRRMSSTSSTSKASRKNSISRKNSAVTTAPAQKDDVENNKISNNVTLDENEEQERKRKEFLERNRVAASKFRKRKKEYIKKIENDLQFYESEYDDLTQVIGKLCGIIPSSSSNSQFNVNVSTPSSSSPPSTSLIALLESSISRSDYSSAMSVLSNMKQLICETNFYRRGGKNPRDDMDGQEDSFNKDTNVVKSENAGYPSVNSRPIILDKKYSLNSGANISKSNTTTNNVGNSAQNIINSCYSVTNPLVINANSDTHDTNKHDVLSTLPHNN
# Assay: PBM E-score (8-mer binding enrichment) (E-score (-0.5 to 0.5)); higher = stronger / more preferred TF binding
# Conditions: protein concentration: 200 nM; construct: GST-full length
# Summary of the method: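 Masliner-normalised scans of fluorescent anti-GST signal were the basis for scoring. That signal came from GST-tagged yeast transcription factors applied at about 100-200 nM to double-stranded universal all-10-mer Agilent arrays on fresh or once-stripped slides. Each ungapped eight-base word, pooled with its reverse complement, received an E-score from the Universal PBM Analysis Suite.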
row,Sequence,PBM E-score
1,ACCGTAAT,0.201
2,CTGTTCGA,-0.13
3,AGTATGAA,0.0617
4,GTGATGAA,0.111
5,CGTCATAG,0.483
6,CCGTGTAA,-0.0449
7,ATCGTAAC,0.241
8,ACAATAGC,-0.0393
9,AACTTTAG,0.247
10,AATGCGTA,0.39
11,AAAGACTA,0.026
12,CGATTACA,0.106
13,GGTAATAA,0.185
14,ATACGAAC,0.256
15,AACGTAAC,0.441
16,TCATTGAA,0.146
17,ACCATTAG,0.0481
18,GTTACATA,0.251
19,CCGCTCAC,-0.0552
20,CACGTAAA,0.437
21,CGTCACAA,0.388
22,AGCATCCA,-0.238
23,CCAATGGA,-0.215
24,AAAACAGA,0.112
25,ACGTGACT,0.324

row,Sequence,PBM E-score
1,ATCTGTAG,-0.0704
2,TCCCAAGA,-0.166
3,AGGAACAT,0.176
4,AATACGAA,0.324
5,CGATGACC,0.0462
6,CATGACTA,0.0134
7,GGCGTAAC,0.0903
8,CCGTACCG,-0.208
9,CCGATGAA,-0.198
10,ACACTCCT,-0.189
11,CGCATACG,0.378
12,AACGACGG,0.0454
13,CAGTGACC,-0.18
14,TGACGACA,0.467
15,ATTGACTA,-0.0436
16,AAGTAGGG,-0.0549
17,CAGGCCCC,-0.271
18,ATGATCTG,0.151
19,CGTGGTAC,0.213
20,GCGTTGGA,-0.00317
21,ACACGAAT,0.233
22,CAGTCATC,-0.204
23,AGACTCAC,-0.129
24,ACGTAACG,0.469
25,GATACGTA,0.48

row,Sequence,PBM E-score
1,TGTATTAA,0.182
2,TCGTCAAA,0.281
3,AACGCAAG,0.0717
4,AACTTACA,0.0844
5,AAACGTGG,0.213
6,GTTTTCTA,0.201
7,CCGCGTCG,-0.127
8,ACTACGCG,0.245
9,ATGTCATA,0.41
10,AGCAGGGC,-0.225
11,CAAACCAG,-0.071
12,AAGGCACG,0.132
13,CGTCAGGA,0.39
14,GCGACGAC,-0.08
15,CCACACTC,0.00961
16,TCTGGCAA,-0.261
17,GCATCGCA,-0.35
18,GTACGAAC,0.284
19,ACCACGGG,-0.243
20,CCCTAGGC,-0.269
21,CCCTATGA,0.0198
22,GGTTTGAC,0.0235
23,ATTACGGC,0.303
24,CGCATACA,0.0477
25,CATCCTGA,0.0812

row,Sequence,PBM E-score
1,ACGTGATC,0.432
2,ACACGTGT,0.407
3,TAAGGGAA,0.108
4,CTACGCAC,0.315
5,CTATCATC,0.0137
6,AGCTATAT,0.172
7,AGTACGAC,0.157
8,ACGTCTGG,0.331
9,GCGTCGTA,0.234
10,ACGACGGG,0.0518
11,AGTGACGC,0.416
12,CAGGCCGA,-0.182
13,TCGCGTAA,0.393
14,CGATGACA,0.283
15,CAGCACCG,-0.198
16,ATCATTAA,0.239
17,AAACAATC,0.0366
18,CACTGGGC,-0.304
19,CCTATGAC,0.308
20,AGATTGCG,0.188
21,ACATGACG,0.474
22,GGTACGTA,0.454
23,ACGACGTG,0.365
24,ACTAAAGG,-0.0392
25,AACACGAA,0.187

row,Sequence,PBM E-score
1,CGTGGCGA,0.0528
2,ATGGACAC,0.0118
3,AAGGTTTA,-0.0389
4,CGTAACAC,0.374
5,CAACGTAA,0.447
6,ATACGTGG,0.429
7,GTTCGTCA,0.367
8,ACCGTATA,0.0367
9,ACGTCTGA,0.339
10,AAGTAGGC,-0.0531
11,ATCTTCGC,0.1
12,AGATTTCG,0.114
13,CGTAAGAA,0.349
14,CTGACCTC,-0.296
15,CGTTTAAA,0.277
16,AAACACGC,0.316
17,AGTAACAG,-0.0766
18,CCGTAAAC,0.104
19,AAACGTCT,0.341
20,ATCATTGA,0.272
21,GGCCGTCA,-0.184
22,AGGCCTGC,-0.301
23,CACGATCG,0.0307
24,CAACGTGA,0.182
25,GCTCGTCA,0.351

row,Sequence,PBM E-score
1,CGCGACTA,-0.0528
2,CTTCGAAG,-0.208
3,CCGTAGTC,-0.266
4,ACGTCTTG,0.39
5,GCCGTCAA,-0.081
6,CCCTGAGC,-0.145
7,CACGTTAC,0.305
8,CTAATTTA,0.261
9,AGGTTGCA,0.0863
10,AAACGTCA,0.47
11,GCTACGTA,0.456
12,CCGTAAGA,-0.0187
13,AACTGGTC,-0.112
14,AAGACCCC,-0.274
15,ATTTCGTA,0.372
16,ACGTGTTC,0.36
17,GCACCGCC,-0.218
18,AGCCCTAT,-0.331
19,ATCAGGTG,-0.0909
20,CCGTTTTA,-0.00533
21,TAGTGGAA,-0.149
22,CAGTCTTC,-0.187
23,CGATTACG,0.448
24,ATTCGTCG,0.22
